Assay outcomes: PubChem BioAssay, National Center for Advancing Translational Sciences (NCATS)
HT1080-NT tox = kills 2HG-producing HT-1080-NT fibrosarcoma cells; HT-1080-NT fibrosarcoma viability, CellTiter-Glo ATP luminescence, 48 h; Potency, µM (top dose mostly 46.1 µM), without a hit: top-dose activity, negative = less viability, usual class: cytotoxic; 360,000 tested, 1.6% active; AID 686970;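 note: NT is the 2HG producing partner of a matched IDH1 knockdown line; 0% = DMSO-treated cells and -100% = media-only wells without cells; nearly all actives have a fitted effect of over 55% in size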
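A 48-hour cytotoxicity screen used HT-1080-NT cells plated 2 hours before compound delivery. ATP-based CellTiter-Glo luminescence measured viability, normalized to DMSO and no-cell controls.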
DT40 TDP1 no CPT = qHTS for Inhibitors of human tyrosyl-DNA phosphodiesterase 1 (TDP1): qHTS in cells in absence of CPT; Potency, µM (highest dose often 46.2 µM), for inactives: at the top dose activity change, negative = growth inhibition, most hits filed as inhibitors; DT40 Tdp1-/- hTDP1 cells, no CPT, ATP luminescence, 48 h; AID 686978, 2013; 420,000 tested, 15% active; note: % is set by controls: 0 for no effect and ±100 for the full control effect; nearly all actives have a fitted effect of over 55% in size
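Compound effects on proliferation are scored in DT40 Tdp1-/-;hTDP1 cells in the absence of CPT. ATP levels (CellTiter-Glo luminescence) are recorded after a ≥48 hr, 37 °C incubation.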
HepG2 tox = kills HepG2 cells in TGF-b inhibitor counter-screen | Potency, µM (top dose mostly 46.1 µM), for inactives: at the highest dose activity change, negative = cytotoxicity, hits mostly cytotoxic | HepG2 CAGA-GFP viability, ATP luminescence, 18 h | AID 588856 | 410,000 tested, 0.76% active
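HepG2 CAGA-GFP cells (1000/well, DMEM with 1% FBS) received compound, then TGF-beta at 500 pg/mL final, and were incubated 18 hours at 37 degrees C. Viability was read by CellTiter-Glo luminescence. Media-only wells were set as complete cell-killing and DMSO as no toxicity.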
TGFb SMAD3 inh = inhibitors of TGF-b signaling | HepG2 CAGA-GFP TGF-b/SMAD3 reporter, GFP fluorescence, 18 h; TGF-beta stimulated, 500 pg/mL final | Potency, µM (highest dose often 46.1 µM), inactives show at the highest dose activity, negative = inhibition, most hits filed as inhibitors | 410,000 tested, 1.2% active; note: % is set by controls: 0 for no effect and ±100 for the full control effect; nearly all actives have a fitted effect of over 65% in size
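HEPG2 CAGA-GFP, 1000 cells/well; 2 h settle, 37 C; cpd via pin tool; TGF-b 500 pg/mL final; 18 h, 37 C; GFP imaging ex488/em500-530; %Activity normalised to -TGF-b and +DMSO controls; CRC fit, curve class.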
TDP1 cell CPT = growth inhibition of DT40 Tdp1-/-;hTDP1 cells with camptothecin (screen for TDP1 inhibitors); chicken DT40 Tdp1-/-;hTDP1 cells + 20 nM CPT, ATP luminescence, 48 h; Potency, µM (top dose mostly 46.2 µM), for inactives: at the top dose activity change, negative = growth inhibition, most hits filed as inhibitors; 420,000 tested, 12% active; note: % is set by controls: 0 for no effect and ±100 for the full control effect; nearly all actives have a fitted effect of over 55% in size
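Chicken DT40 Tdp1-/- cells stably complemented with human TDP1 were seeded at 400 cells/well in medium containing 20 nM camptothecin, exposed to pin-transferred compounds, and grown at 37 °C for at least 48 hr. Viability was read as ATP luminescence.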
HT1080 IDH1KD tx = toxicity to HT-1080 IDH1 knockdown cells (counter line); HT-1080 IDH1 knockdown viability, ATP luminescence, 48 h; Potency, µM (top dose mostly 46.1 µM), without a hit: top-dose activity, negative = toxicity, actives largely listed as cytotoxic; 360,000 tested, 2% active;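 note: 0% = DMSO wells and -100% = cell-free medium wells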
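% activity derives from luminescence (CellTiter-Glo), normalised to DMSO and no-cell wells. HT-1080-IDH1KD cells, 750/well, had 48 h compound exposure at 37 °C.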
* hit, by the source's call; i = inactive; ? = inconclusive; . = no result shown; [ ] = dose if it differs, or a comment. Shown are actives, neighbours in structure and some others; about 17% of the full set was active somewhere. Calls come from the whole dose curve; as a rule, active = well fitted curve in the direction sought with a large enough effect; inconclusive = small, poorly fitted or top-dose-only effect, or another doubt; inactive = no such curve, though single readings can be large; an effect the other way counts as inactive or inconclusive. Potency is the fitted concentration of half-maximal effect.

SMILES	HT1080-NT tox	DT40 TDP1 no CPT	HepG2 tox	TGFb SMAD3 inh	TDP1 cell CPT	HT1080 IDH1KD tx
C=CCn1c(SCC(=O)c2[nH]c(C)c(C(=O)OCC)c2C)nc2scc(-c3ccc(OC)cc3)c2c1=O	-20%	15µM*	-27%	2%	9.2µM*	-18%
Cc1ccc2c(c1)C1(C(=O)N2)N2CCCC2C(C(=O)c2ccc3ccccc3c2)C12C(=O)Nc1ccccc12 (stereo not drawn)	?	?	-183%	?	16µM*	?
O=C1CCc2cc(S(=O)(=O)Nc3cccc(F)c3)cc3c2N1CC3	-16%	-25%	6%	8%	-18%	-16%
CCCCNC(=O)COC(=O)c1c2c(nc3ccccc13)/C(=C\c1cccs1)CC2	-19%	?	-19%	?	?	-26%
CCN(CC)CCOC(=O)c1ccc(N/C=C(/C#N)c2nc(-c3ccc4c(c3)OCO4)cs2)cc1	-17%	5.2µM*	i	-44%	3.7µM*	-12%
CCOc1ccccc1NC(=O)Cn1cc(C(=O)c2ccc(Cl)cc2)c(=O)c2ccc(C)nc21	.	15µM*	-3%	-13%	?	.
Cc1cnccn1	.	11%	-34%	?	?	.
CC1CCN(C(=O)C(C)OC(=O)c2ccc(S(C)(=O)=O)c([N+](=O)[O-])c2)CC1 (stereo not drawn)	.	2.2µM*	-77%	10µM*	0.89µM*	.
CCCCNC(=O)CCn1c(=O)c2ccccc2n(Cc2ccc(Cl)cc2)c1=O	-2%	?	-24%	-10%	?	-1%
COc1ccccc1NC(=O)c1cc([N+](=O)[O-])ccc1N1CCOCC1	-6%	-29%	-2%	15%	-11%	-1%
CCCc1cc2c(cc1NC(=O)c1ccccc1F)OCO2	7%	?	32%	28%	-3%	15%
O=C(NCCNC(=O)c1cc(Cl)ccc1Cl)c1ccccn1	30%	-7%	13%	12%	-15%	-4%
COc1cccc(N2CCN(C(=O)c3cc4c(s3)CCCCC4)CC2)c1	-10%	?	-37%	-28%	?	5%
Cc1ccc(C(=O)NCCN2CCOCC2)cc1	3%	7%	3%	6%	-1%	-3%[9.24 µM]
Cc1cccc(NC(=O)/C(C#N)=C\c2cc(C)n(-c3ccc(C(=O)O)cc3)c2C)c1	2%	18µM*	-2%	2%	?	0%
COc1ccc(NC(=O)c2ccc(NC(=O)CN3CCN(c4ccccc4O)CC3)cc2)cc1	-14%	18µM*	-74%	?	18µM*	-19%
O=C(c1ccc(F)cc1)N1CCCC(c2nc(-c3ccncc3)no2)C1 (stereo not drawn)	-22%	?	-2%	2%	?	-3%
O=C1S/C(=C\c2ccc(N3CCOCC3)o2)C(=O)N1Cc1ccc(F)cc1	6.3µM*	?	-18%	-6%	?	3.2µM*
Cc1ccc(C)c(N2CCN(C(=O)C3CCN(S(=O)(=O)c4cccc5nsnc45)CC3)CC2)c1	-15%	18µM*	-16%	-3%	18µM*	-23%
O=C(N/N=C/C(Cl)=C/c1ccccc1)c1cnccn1	-2%	13µM*	-1%	0%	16µM*	0%
CCSC1(SCC)N=C(N)C2(C#N)C(c3ccc(F)cc3)C12C#N (stereo not drawn)	?	21µM*	-73%	?	?	?
CCCN(C(=O)c1sc2nc3n(c(=O)c2c1C)CCCC3)c1ccccc1C	.	?	-34%	-10%	18µM*	.
Cn1cc(-c2cc3n(n2)CCC(=O)N3CCCC(=O)NCc2ccccc2)c2ccccc21	.	?	-15%	-8%	?	.
CCOc1ccccc1CNC(=O)c1ccc(-c2nc(CSc3ccc(C)cc3)c(C)o2)cc1	.	13µM*	-14%	1%	9.2µM*	.
CCc1nnc(SCc2nc(-c3ccccc3Cl)oc2C)c2cc3sc(C)cc3n12	.	-27%	-32%	-3%	?	.
SMILES	HT1080-NT tox	DT40 TDP1 no CPT	HepG2 tox	TGFb SMAD3 inh	TDP1 cell CPT	HT1080 IDH1KD tx
Cc1ccc(NC(=O)C2CCN(c3ncnc4c3nc3n4CCCCC3)CC2)cc1Cl	-12%	?	-3%	-7%	?	-4%
CC(=O)N1CCN(c2nc(-c3ccco3)c3c(c2C#N)CC(C)(C)SC3)CC1	-1%	23µM*	-13%	?	?	-1%
CCc1[nH]nc(C(=O)N2CCCC(N3CCN(c4ccccc4C)CC3)C2)c1C (stereo not drawn)	-4%	?	-14%	?	16µM*	-2%
CCc1ccc2c(c1)C(NC(C)=O)C(=O)N2CCN1CCOCC1 (stereo not drawn)	14%	1%	9%	-1%	17%	1%
O=C(CCN1C(=O)/C(=C/c2ccccc2Cl)SC1=S)NN1CCOCC1	0%	?	2%	-2%	?	10%
CCOc1ccc(C(=O)NCCS(=O)(=O)N2CCN(c3cccc(Cl)c3)CC2)cc1	.	-13%	2%	0%	?	.
COCCCn1c(=O)c2ccccc2n2c(=S)[nH]nc12	0%	-3%	7%	0%	-2%	4%
Clc1ncc(C#Cc2ccccc2)c2ncncc12	?	0.79µM*	.	.	1.4µM*	?
Cc1ccc2[nH]c(-c3ccccc3)cc(=O)c2c1	0.73µM*	0.65µM*	-19%	?	0.82µM*	1µM*
